{"source": "PubChem BioAssay (NCI)", "note": "Compounds without any hit were thinned out: in the full panel of roughly 83,000, 20% have a hit.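 The endpoint reported here, percent growth, reads 100 for growth as untreated, 0 for no net growth and -100 for all cells dead.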 Calls of active or inactive are those of the source. The calls were made as follows: active = growth percent below 10; inactive = the rest."}
{"test_system": "MDA-MB-468 breast", "test": "NCI-60 one-dose screen, 48 h (100 = growth as untreated, 0 = no growth, -100 = all killed)", "details": "10 µM unless noted"}
{"smiles": "COc1ccc(C(=O)Nc2ncc(Cc3ccccc3Cl)s2)cc1", "growth": "24.7% (inactive)"}
{"smiles": "CC(O)Cc1c[nH]c(=O)[nH]c1=O", "note": "(centres undefined)", "growth": "121% (inactive)"}
{"smiles": "Oc1ccc(CN2CCC(N3CCCCC3)CC2)c2cccnc12", "growth": "23.9% (inactive)"}
{"smiles": "COc1cc(C2CC(=O)Nc3c2c(C)nn3-c2nc3ccccc3[nH]2)c(OC)c(OC)c1OC", "note": "(centres undefined)", "growth": "31.1% (inactive)"}
